Results from PubChem BioAssay (NCI).
The panel holds about 79,000 compounds, 15% with a hit somewhere; the sample as a whole holds those more often. No stated cut-off is given here; in the data, active means growth inhibition above about 70%; inactive means the rest.

What was measured:
[1] = NCI Yeast Anticancer Drug Screen. Data for the rad50 strain (AID 155);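 further: 0% = growth of vehicle-only cultures of the same strain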; conditions: S. cerevisiae rad50 strain growth inhibition; at 50.0 µM; active compounds read high
In short: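 Growth of the mutant yeast was measured after compound exposure and referenced to vehicle-treated cultures.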

[2] = NCI Yeast Anticancer Drug Screen. Data for the mec2-1 strain (AID 157); conditions: S. cerevisiae mec2-1 strain, at 50.0 µM, active compounds read high
In short: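 Vehicle-treated cultures served as reference for growth inhibition of compound-exposed mec2-1 yeast.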

[3] = NCI Yeast Anticancer Drug Screen. Data for the sgs1 mgt1 strain (AID 161);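 further: 0% = growth of cultures given vehicle only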; conditions: S. cerevisiae sgs1 mgt1 strain, at 50.0 µM, active compounds read high
In short: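 Inhibition of yeast growth, normalised to vehicle-treated controls, is reported for a strain bearing genetic alterations in DNA damage repair.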

[4] = NCI Yeast Anticancer Drug Screen. Data for the cln2 rad14 strain (AID 165);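 further: 0% = growth equal to vehicle treated cultures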; conditions: S. cerevisiae cln2 rad14 strain, at 50.0 µM, active compounds read high
In short: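 Each compound was tested on cln2 rad14 yeast. Inhibition of growth was calculated against vehicle-exposed controls.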

[5] = NCI Yeast Anticancer Drug Screen. Data for the bub3 strain (AID 167); conditions: S. cerevisiae bub3 mutant strain, at 50.0 µM, active compounds read high
In short: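 Whole-cell yeast assay. The mutant strain was incubated with compounds, and growth inhibition was determined by comparison with vehicle-treated cells.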

[6] = NCI Yeast Anticancer Drug Screen. Data for the mlh1 rad18 strain (AID 175); conditions: S. cerevisiae mlh1 rad18 strain growth inhibition; at 50.0 µM; active compounds read high
In short: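 Vehicle-treated cultures served as the reference for growth inhibition in a yeast strain carrying DNA damage repair alterations exposed to each compound.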

Measured: growth inhibition

CC(=O)N[C@]1(C)CCC2C[C@H]1C(C)=NC2(C)C
inactive: [1] -5.55% | [2] 4.05% | [3] -2.5% | [4] 12.2% | [5] 1.3% | [6] -14.4%

Cc1cc(C)n(-c2ccnc(-n3nc(C)cc3C)n2)n1
inactive: [1] 22% | [2] 23.9% | [3] 33.9% | [4] 7.7% | [5] 21.6% | [6] 40.3%

CC1SCC(C)(C)NC1=O (stereo not given)
inactive: [1] 3.85% | [2] 5.15% | [3] -3.95% | [4] -8.5% | [5] 5.7% | [6] 0.55%

Cc1c(-c2nc(N)nc(C3CC3)c2C)nc(N)nc1C1CC1
inactive: [1] 4.55% | [2] -9.1% | [3] -12.7% | [4] -11.7% | [5] -26.8% | [6] -7.35%

CNCCCCCNC
inactive: [1] -7% | [2] -10.6% | [3] -1.05% | [4] -5.45% | [5] -0.2% | [6] 19.2%

Clc1ccc(-n2cccc2)cc1
inactive: [1] -4.75% | [2] 0.25% | [3] 10.7% | [4] 5.8% | [5] -19.6% | [6] -6.3%

CC1CC[P+](C)(Cc2ccccc2)C1 (mixture of isomers)
inactive: [1] 8.7% | [2] 0.8% | [3] -18.4% | [4] 1.9% | [5] 5.45% | [6] 18.6%

COc1cc(C=O)c(-c2c(C=O)ccc3c2OCO3)c(OC)c1OC
inactive: [1] 24.4% | [2] -1.9% | [3] 30.2% | [4] 18.1% | [5] 26% | [6] -1.5%

CC(=O)c1ccccc1NC(=O)C(=O)C(C(=O)c1ccccc1-c1ccccc1)C1OC(=O)c2ccccc21 (stereo not given)
inactive: [1] 25% | [2] 2.95% | [3] 8.3% | [4] -49.8% | [5] -1.35% | [6] 11.3%

C#CCOCC12C=CC(O1)C1C(=O)OCC12 (stereo not given)
inactive: [1] -9.45% | [2] 9.65% | [3] -12.8% | [4] 18.9% | [5] 21% | [6] 41.9%

Cc1ccc2nc(C(O)C(O)C(O)CO)[nH]c2c1 (stereo not given)
inactive: [1] -11.3% | [2] -14.9% | [3] 10.7% | [4] -11.6% | [5] -25.7% | [6] -12.7%

COC(=O)c1nnn(-c2cccc(Cl)c2)c1N
inactive: [1] 3.7% | [2] -6.1% | [3] -0.25% | [4] 15.7% | [5] -26.9% | [6] 20.4%

CCOC(=O)C(Cc1cc(N)c(O)c(N)c1)NC(C)=O (stereo not given)
inactive: [1] 1.95% | [2] -4.95% | [3] -1.5% | [4] 6.8% | [5] -1.45% | [6] -0.85%

C[N+](C)(C)/N=C1\CC2CCC1C2 (stereo not given)
inactive: [1] 18.3% | [2] -4.5% | [3] -5.55% | [4] 4.75% | [5] 1.9% | [6] 23.1%

CC1(C(=O)O)CCC(C(=O)Nc2ccccc2)C1(C)C (stereo not given)
inactive: [1] -11.2% | [2] -20.6% | [3] 5.05% | [4] -0.35% | [5] -13.1% | [6] 1.9%

CCC(C(=O)OC)C1CCCCC1 (stereo not given)
inactive: [1] 24.8% | [2] -27.8% | [3] -12.3% | [4] -7.65% | [5] -10.7% | [6] 22.4%

NNc1ncnc2ccc(Cl)cc12
inactive: [1] 1.05% | [2] -9.15% | [3] 11.4% | [4] 1.05% | [5] 5.8% | [6] 6.5%

N#CC1=C(O)/C(=C\C=C\c2ccccc2)N(C(=O)c2ccccc2)C1=N
inactive: [1] 12.2% | [2] -7.6% | [3] -6.2% | [4] 10.2% | [5] -6.85% | [6] 19.1%

C/C(=N\N=C(N)N)c1sc(-c2nc(C)c(/C(C)=N/N=C(N)N)s2)nc1C
inactive: [1] 4.35% | [2] -11.2% | [3] -13.3% | [4] 26.4% | [5] 6.85% | [6] 19.6%

CC(C)(C)C(OC(=O)Cc1ccccc1)c1ccc2c(c1)OCO2 (stereo not given)
inactive: [1] -9.05% | [2] -2.7% | [3] 2% | [4] -3.25% | [5] 51.4% | [6] -12.1%
